{
  "source": "PubChem BioAssay (NCATS)",
  "key": {"[1]": {"assay": "qHTS for differential inhibitors of proliferation of Plasmodium falciparum line GB4 (AID 1816);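 further: potency means the concentration at half of the fitted maximal effect; parasite growth measured after 72 h incubation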", "details": "Potency: Plasmodium falciparum GB4 proliferation inhibition"}, "[2]": {"assay": "qHTS for differential inhibitors of proliferation of Plasmodium falciparum line 3D7 (AID 1876);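 further: parasite growth measured after three days of culture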"}, "[3]": {"assay": "qHTS for differential inhibitors of proliferation of Plasmodium falciparum line D10 (AID 1877);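 further: parasites grown with compound for 72 h before DNA staining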"}, "[4]": {"assay": "qHTS for differential inhibitors of proliferation of Plasmodium falciparum line W2 (AID 1883);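 further: potency means the concentration at half of the fitted maximal effect; parasites grown with compound for 72 h before lysis and staining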", "details": "Potency: Plasmodium falciparum W2 proliferation inhibition"}, "[5]": {"assay": "qHTS for differential inhibitors of proliferation of Plasmodium falciparum line HB3 (AID 1886);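 further: parasites grown with compound for 72 h before SYBR Green readout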", "details": "Potency: Plasmodium falciparum HB3 proliferation inhibition"}, "[6]": {"molecular_target": "Ferritin light chain (Equus caballus) (UniProt P02791)", "sequence (P02791 2-175 limits assumed)": "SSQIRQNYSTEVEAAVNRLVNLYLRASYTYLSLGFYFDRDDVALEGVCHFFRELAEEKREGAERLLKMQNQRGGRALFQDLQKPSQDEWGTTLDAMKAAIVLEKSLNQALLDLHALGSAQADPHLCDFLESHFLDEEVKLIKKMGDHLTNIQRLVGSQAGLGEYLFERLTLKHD", "assay": "qHTS Validation Assay for Identification of Novel General Anesthetics (AID 2323); further: series mostly up to about 77 µM", "in_short": "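Apoferritin from horse spleen (10 uM) was mixed with 1-aminoanthracene at 50% saturation in PBS, then compounds were added. After 10 min at room temperature, fluorescence was read (ex 380 nm, em 535 nm) and normalized to free-probe and complex controls.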"}, "[7]": {"molecular_target": "ATP-dependent DNA helicase Q1 (Homo sapiens) (UniProt P46063)", "sequence (P46063 whole entry, looked up)": "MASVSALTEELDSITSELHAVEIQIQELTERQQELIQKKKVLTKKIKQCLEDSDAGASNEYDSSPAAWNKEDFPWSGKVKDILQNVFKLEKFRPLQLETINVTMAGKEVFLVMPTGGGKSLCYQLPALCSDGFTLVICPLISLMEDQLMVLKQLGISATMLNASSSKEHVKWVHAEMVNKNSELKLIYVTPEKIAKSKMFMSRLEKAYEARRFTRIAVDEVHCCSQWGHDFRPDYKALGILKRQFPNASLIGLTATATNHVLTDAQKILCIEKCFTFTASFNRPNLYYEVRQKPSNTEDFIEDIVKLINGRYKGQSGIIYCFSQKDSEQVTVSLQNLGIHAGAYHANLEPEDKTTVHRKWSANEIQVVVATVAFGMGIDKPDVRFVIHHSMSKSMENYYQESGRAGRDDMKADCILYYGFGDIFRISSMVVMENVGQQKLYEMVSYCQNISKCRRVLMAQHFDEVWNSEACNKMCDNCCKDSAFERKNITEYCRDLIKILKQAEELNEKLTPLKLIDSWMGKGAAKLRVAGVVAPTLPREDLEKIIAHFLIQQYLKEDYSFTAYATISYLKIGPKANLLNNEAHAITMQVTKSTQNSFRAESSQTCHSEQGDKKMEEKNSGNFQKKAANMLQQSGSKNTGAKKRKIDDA", "assay": "qHTS Validation Assay for Inhibitors of RecQ-Like Dna Helicase 1 (RECQ1) (AID 2353)", "in_short": "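50 nM RECQ1T1 preincubated 15 min with compound in Tris pH 8.0 buffer with MgCl2, DTT, Tween-20 and 2.5 ug/ml poly(dI-dC); started with 200 nM TAMRA/BHQ-2 forked duplex and 2 mM ATP. Unwinding read as fluorescence (525/598 nm), two reads 2 h apart.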"}, "[8]": {"molecular_target": "RecQ-like DNA helicase BLM (Homo sapiens) (UniProt P54132)", "sequence (P54132 whole entry, looked up)": "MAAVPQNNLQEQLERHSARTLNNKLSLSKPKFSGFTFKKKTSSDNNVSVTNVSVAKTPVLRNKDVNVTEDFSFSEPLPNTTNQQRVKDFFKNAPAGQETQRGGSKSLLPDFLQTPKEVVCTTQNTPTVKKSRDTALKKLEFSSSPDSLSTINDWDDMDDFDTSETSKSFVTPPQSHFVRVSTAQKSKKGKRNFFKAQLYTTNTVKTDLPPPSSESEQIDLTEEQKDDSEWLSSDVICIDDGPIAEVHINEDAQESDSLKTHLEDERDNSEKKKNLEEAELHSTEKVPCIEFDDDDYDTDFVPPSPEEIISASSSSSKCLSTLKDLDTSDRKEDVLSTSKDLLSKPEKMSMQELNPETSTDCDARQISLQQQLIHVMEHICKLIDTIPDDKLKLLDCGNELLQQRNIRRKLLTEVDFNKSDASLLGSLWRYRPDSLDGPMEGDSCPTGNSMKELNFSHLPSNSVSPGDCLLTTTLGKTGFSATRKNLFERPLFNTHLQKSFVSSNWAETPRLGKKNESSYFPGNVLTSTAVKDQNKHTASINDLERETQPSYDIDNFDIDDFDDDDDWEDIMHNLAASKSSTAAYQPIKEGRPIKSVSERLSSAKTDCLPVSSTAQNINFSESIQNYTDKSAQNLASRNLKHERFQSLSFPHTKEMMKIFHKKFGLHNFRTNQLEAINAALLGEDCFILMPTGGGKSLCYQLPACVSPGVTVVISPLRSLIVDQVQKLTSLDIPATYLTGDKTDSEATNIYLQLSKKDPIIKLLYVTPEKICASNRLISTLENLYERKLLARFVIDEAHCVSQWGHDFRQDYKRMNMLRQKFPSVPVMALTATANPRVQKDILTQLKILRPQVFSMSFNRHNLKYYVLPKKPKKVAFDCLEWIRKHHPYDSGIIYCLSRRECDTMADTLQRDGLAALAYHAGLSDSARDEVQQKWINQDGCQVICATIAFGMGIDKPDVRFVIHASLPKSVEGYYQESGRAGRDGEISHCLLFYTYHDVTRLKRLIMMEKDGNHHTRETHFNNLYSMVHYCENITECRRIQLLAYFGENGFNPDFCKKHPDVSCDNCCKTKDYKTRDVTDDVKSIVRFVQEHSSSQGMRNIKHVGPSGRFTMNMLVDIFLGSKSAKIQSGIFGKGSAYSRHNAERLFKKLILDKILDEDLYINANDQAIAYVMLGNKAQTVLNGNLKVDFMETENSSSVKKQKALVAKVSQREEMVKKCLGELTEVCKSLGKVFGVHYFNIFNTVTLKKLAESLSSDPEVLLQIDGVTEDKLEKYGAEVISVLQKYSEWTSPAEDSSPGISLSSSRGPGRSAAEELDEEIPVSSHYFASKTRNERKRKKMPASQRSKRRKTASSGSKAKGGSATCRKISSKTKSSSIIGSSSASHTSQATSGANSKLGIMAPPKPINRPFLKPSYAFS", "assay": "qHTS Validation Assay for Inhibitors of Bloom's syndrome helicase (BLM) (AID 2364)", "in_short": "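BLM 50 nM in 25 mM Tris-HCl pH 8.0, 5 mM NaCl, 2 mM MgCl2, 1 mM DTT, 0.01% Tween-20, 2.5 ug/ml poly(dI-dC); 15 min cpd preinc, RT. Start: 200 nM forked DNA + 2 mM ATP (final). TAMRA read, 2 reads 2 h apart.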"}, "[9]": {"assay": "Validation screen for small molecules that induce DNA re-replication in MCF 10A normal breast cells (AID 463097); further: nearly all actives have a fitted effect of over 60% in size", "in_short": "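DNA re-replication was detected as a rise in nuclei with elevated Hoechst fluorescence after a 48 hr compound exposure of MCF 10A cells at 37 C.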"}, "[10]": {"assay": "Quantitative high throughput screen for delayed death inhibitors of the malarial parasite plastid, 96 hour incubation (AID 488745); further: series mostly up to about 29 µM; nearly all actives have a fitted effect of over 70% in size", "in_short": "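P. falciparum carrying an integrated firefly luciferase reporter, grown in erythrocytes (2% hematocrit, 0.1% parasitemia final) in RPMI 1640/0.5% Albumax, was exposed to compound for 96 h (two generations) at 37 C, 5% CO2. Luminescence decrease indicated growth inhibition.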"}, "[11]": {"assay": "Quantitative high throughput screen for delayed death inhibitors of the malarial parasite plastid, 48 hour incubation (AID 488752); further: nearly all actives have a fitted effect of over 65% in size", "in_short": "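Erythrocytes infected with P. falciparum carrying an integrated firefly luciferase reporter (2% hematocrit, 0.1% parasitemia final) were exposed to compounds in RPMI 1640/0.5% Albumax for 48 h at 37 C, 5% CO2. Growth inhibition was scored as reduced luminescence.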"}, "[12]": {"molecular_target": "M-phase phosphoprotein 8 (Homo sapiens) (UniProt Q99549)", "assay": "qHTS Validation Assay for Inhibitors for MPP8 Chromodomain Interactions with Methylated Histone Tails (AID 488949);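 further: AlphaScreen signal from MPP8 chromodomain bound to biotinylated H3K9me3 peptide; top concentration of the series differs between compounds; nearly all actives have a fitted effect of over 55% in size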", "in_short": "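Disruption of the preformed MPP8–trimethyl-H3K9 peptide complex (both 50 nM, 30 min, RT) is measured after 30 min compound exposure, using AlphaScreen proximity beads; aurintricarboxylic acid titration serves as plate control.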"}, "[13]": {"molecular_target": "Transient receptor potential cation channel subfamily V member 1 (Homo sapiens) (UniProt Q8NER1)", "sequence (Q8NER1 whole entry, looked up)": "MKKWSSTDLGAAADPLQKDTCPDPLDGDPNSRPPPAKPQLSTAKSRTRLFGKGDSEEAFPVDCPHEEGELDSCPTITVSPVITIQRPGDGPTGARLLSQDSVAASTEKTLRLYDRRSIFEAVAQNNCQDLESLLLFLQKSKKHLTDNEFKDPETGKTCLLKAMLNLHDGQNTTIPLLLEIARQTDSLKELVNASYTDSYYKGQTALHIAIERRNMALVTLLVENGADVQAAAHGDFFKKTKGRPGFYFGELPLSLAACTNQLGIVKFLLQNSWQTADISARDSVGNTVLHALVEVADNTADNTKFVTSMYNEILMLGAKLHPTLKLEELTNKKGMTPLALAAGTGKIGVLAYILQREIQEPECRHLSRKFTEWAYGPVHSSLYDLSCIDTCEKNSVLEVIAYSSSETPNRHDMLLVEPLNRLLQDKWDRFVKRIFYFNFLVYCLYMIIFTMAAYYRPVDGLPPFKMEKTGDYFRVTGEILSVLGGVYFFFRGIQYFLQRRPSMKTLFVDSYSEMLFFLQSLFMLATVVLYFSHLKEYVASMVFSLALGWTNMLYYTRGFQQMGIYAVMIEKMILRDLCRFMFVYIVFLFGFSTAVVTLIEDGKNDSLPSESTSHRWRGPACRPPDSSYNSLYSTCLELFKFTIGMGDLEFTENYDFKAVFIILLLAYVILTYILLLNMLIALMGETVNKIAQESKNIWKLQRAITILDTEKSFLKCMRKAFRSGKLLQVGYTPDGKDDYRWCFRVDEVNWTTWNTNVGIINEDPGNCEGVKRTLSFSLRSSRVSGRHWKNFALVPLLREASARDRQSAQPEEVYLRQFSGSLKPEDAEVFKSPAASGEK", "assay": "HTS Assay for Compounds that Act as Enhancers of the Vanilloid Receptor 1 (AID 488979)", "in_short": "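TRPV1-expressing cells loaded with Fluo-8 calcium dye; compounds added and calcium influx read kinetically for 3 min (agonist phase), then capsaicin at EC20 added and read 2 min more for enhancement. Fluorescence ex 480/em 520 nm.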"}, "[14]": {"molecular_target": "Thyrotropin receptor (Homo sapiens) (UniProt P16473)", "sequence (P16473 whole entry, looked up)": "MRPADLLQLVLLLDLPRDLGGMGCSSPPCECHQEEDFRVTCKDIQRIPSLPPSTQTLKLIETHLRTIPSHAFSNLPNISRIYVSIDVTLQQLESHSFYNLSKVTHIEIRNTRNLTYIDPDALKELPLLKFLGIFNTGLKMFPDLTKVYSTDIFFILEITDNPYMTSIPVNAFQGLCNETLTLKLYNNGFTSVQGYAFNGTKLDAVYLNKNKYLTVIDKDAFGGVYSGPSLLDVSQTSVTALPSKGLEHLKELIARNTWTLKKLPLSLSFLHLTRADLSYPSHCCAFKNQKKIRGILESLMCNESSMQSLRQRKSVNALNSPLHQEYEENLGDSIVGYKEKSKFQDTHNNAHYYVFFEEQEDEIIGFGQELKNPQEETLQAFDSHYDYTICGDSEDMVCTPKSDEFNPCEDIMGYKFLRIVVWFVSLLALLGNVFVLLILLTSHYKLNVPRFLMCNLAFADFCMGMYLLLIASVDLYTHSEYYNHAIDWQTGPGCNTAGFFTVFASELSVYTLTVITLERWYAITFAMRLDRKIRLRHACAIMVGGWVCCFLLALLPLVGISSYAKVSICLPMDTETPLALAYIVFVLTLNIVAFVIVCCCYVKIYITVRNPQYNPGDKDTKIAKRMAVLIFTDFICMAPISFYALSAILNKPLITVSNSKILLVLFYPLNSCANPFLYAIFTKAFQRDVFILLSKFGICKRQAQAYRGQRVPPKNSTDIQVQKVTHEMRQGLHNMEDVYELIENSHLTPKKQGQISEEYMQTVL", "assay": "qHTS Assay for Antagonists of the Thyroid Stimulating Hormone Receptor (AID 488980); further: series mostly up to about 58 µM", "in_short": "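Cells expressing human TSHR (HEK293) are dispensed in HBSS/HEPES containing 70 uM RO 20-1724, compound is added, then TSH at EC80 (4 nM final). Antibody in lysis buffer follows, 30 minutes at room temperature before HTRF detection.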"}, "[15]": {"molecular_target": "Thyrotropin-releasing hormone receptor (Homo sapiens) (UniProt P34981)", "sequence (P34981 whole entry, looked up)": "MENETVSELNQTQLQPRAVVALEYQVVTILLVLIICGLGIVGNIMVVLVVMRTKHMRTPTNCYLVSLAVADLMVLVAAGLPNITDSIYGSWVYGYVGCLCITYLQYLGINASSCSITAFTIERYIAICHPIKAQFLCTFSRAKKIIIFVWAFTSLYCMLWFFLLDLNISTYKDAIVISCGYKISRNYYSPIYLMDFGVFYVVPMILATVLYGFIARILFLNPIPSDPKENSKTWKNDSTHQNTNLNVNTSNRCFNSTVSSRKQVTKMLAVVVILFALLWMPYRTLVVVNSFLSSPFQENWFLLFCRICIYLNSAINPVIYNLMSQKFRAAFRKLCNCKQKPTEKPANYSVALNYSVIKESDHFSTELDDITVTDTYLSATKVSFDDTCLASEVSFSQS", "assay": "qHTS for Small Molecule Agonists and Allosteric Enhancers of Human TRH Receptor: Validation Screen for Agonists (AID 493127;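 active means calcium activation more than 3 SD above the typical response in the agonist read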)", "details": "TRH receptor agonist cell assay; at 2 µM; active compounds read high", "in_short": "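TRHR-expressing cells were plated overnight in serum-containing medium, then loaded with fluo-8 calcium dye at room temperature for 30 min–1.5 h. After a 10 s baseline, compound was pin-transferred and calcium fluorescence (ex 480/em 530) read kinetically for agonist response.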"}, "[16]": {"molecular_target": "Galactokinase (Homo sapiens) (UniProt P51570)", "sequence (P51570 whole entry, looked up)": "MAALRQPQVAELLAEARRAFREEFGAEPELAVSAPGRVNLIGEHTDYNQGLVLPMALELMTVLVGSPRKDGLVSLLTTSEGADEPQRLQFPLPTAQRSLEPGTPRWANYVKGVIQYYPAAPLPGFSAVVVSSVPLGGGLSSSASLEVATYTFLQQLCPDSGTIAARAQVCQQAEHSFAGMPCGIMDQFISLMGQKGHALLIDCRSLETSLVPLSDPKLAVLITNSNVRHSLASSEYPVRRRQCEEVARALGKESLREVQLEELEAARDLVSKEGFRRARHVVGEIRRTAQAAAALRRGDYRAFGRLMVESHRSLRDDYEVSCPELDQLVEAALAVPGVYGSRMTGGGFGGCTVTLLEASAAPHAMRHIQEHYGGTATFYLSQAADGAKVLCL", "assay": "qHTS Validation Assay for Inhibitors of Human Galactokinase (GALK) (AID 493189)", "in_short": "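Compounds were pin-transferred into ATP buffer, then GALK-galactose mix was added (final 5 nM enzyme, 100 uM galactose, 35 uM ATP). After 1 h at room temperature, remaining ATP was measured luminescently.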"}, "[17]": {"assay": "Validation screen for small molecules that induce DNA re-replication in SW480 colon adenocarcinoma cells (AID 504364)", "in_short": "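SW480 cells seeded at 250 per well were exposed to compound or DMSO for 48 hr at 37 C, 5% CO2, then stained with Hoechst for 40 min. DNA content per nucleus was imaged (405 nm ex, 500-530 nm em).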"}, "[18]": {"molecular_target": "DNA dC->dU-editing enzyme APOBEC-3G (Homo sapiens) (UniProt Q9HC16)", "sequence (Q9HC16 whole entry, looked up)": "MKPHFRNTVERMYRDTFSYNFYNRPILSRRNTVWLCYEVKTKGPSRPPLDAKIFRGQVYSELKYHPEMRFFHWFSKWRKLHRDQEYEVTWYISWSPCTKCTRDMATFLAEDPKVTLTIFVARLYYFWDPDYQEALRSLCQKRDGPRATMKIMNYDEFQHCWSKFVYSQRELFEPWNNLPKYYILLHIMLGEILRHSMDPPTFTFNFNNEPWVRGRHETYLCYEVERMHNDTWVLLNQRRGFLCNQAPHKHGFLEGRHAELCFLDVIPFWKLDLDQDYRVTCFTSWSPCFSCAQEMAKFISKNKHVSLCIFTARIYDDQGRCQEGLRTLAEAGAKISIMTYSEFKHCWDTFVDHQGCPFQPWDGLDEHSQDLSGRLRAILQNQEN", "assay": "qHTS for inhibitors of Vif-A3G interactions: Validation (AID 588379)", "in_short": "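HeLa cells stably expressing Vif and A3G-eYFP, 700 cells/well, incubated overnight at 37 deg C, then exposed to compound overnight at 37 deg C. Inhibition of Vif-mediated degradation read as increased yellow fluorescence (Ex 488/Em 500-530) by laser-scanning cytometry.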"}, "[19]": {"test_system": "Zika virus NS2B-NS3 protease", "assay": "Primary screen GU AMC qHTS for Zika virus inhibitors (AID 1347154); further: nearly all actives have a fitted effect of over 70% in size", "in_short": "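Unlinked Zika NS2B hydrophilic domain/NS3 protease domain noncovalent complex (25 nM final) in 10 mM Tris-HCl pH 8.0, 0.01% Tween 20, with AMC peptide substrate. Fluorescence (ex 340, em 450 nm) change over 15 min, room temperature; percent inhibition fitted to 4-parameter Hill equation.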"}, "[20]": {"assay": "Primary qHTS for small molecule stabilizers of the endoplasmic reticulum resident proteome: Secreted ER Calcium Modulated Protein (SERCaMP) assay (AID 1508630)", "in_short": "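GLuc-SERCaMP-expressing SH-SY5Y cells, pretreated 16 h with compound, are challenged with thapsigargin to empty ER calcium stores; after 4 h, coelenterazine is added directly to the medium and luminescence is imaged.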"}},
  "note": "A number with no mark means an inactive call. Results filed as inconclusive are left out. Where a call stands in place of a potency, no number is given. Active and inactive are the calls of the source. Unless noted, the call rests on the fitted dose curve; in most records, active means well fitted curve in the direction sought with a large enough effect; inconclusive means small, poorly fitted or top-dose-only effect, or another doubt; inactive means no such curve, though single readings can be large; an effect the other way counts as inactive or inconclusive.",
  "data": [
    {"compound": "O=C(OCCN1CCCCC1)c1c[nH]c2ccccc12", "values": [
      {"measurement": "Potency", "setting": "[1]", "result": "10 µM (active)"},
      {"measurement": "Potency", "setting": "[2]", "result": "inactive"},
      {"measurement": "Potency", "setting": "[3]", "result": "inactive"},
      {"measurement": "Potency", "setting": "[4]", "result": "8.91 µM (active)"},
      {"measurement": "Potency", "setting": "[5]", "result": "inactive"},
      {"measurement": "outcome", "setting": "[6]", "result": "inactive"},
      {"measurement": "Potency", "setting": "[7]", "result": "inactive"},
      {"measurement": "Potency", "setting": "[8]", "result": "inactive"},
      {"measurement": "Potency", "setting": "[9]", "result": "inactive"},
      {"measurement": "Potency", "setting": "[10]", "result": "inactive"},
      {"measurement": "Potency", "setting": "[11]", "result": "inactive"},
      {"measurement": "Potency", "setting": "[12]", "result": "inactive"},
      {"measurement": "outcome", "setting": "[13]", "result": "inactive"},
      {"measurement": "outcome", "setting": "[14]", "result": "inactive"},
      {"measurement": "activation", "setting": "[15]", "result": 1.38, "unit": "%"},
      {"measurement": "outcome", "setting": "[16]", "result": "inactive"},
      {"measurement": "outcome", "setting": "[17]", "result": "inactive"},
      {"measurement": "Potency", "setting": "[18]", "result": "inactive"},
      {"measurement": "Potency", "setting": "[19]", "result": "inactive"},
      {"measurement": "Potency", "setting": "[20]", "result": "inactive"}
    ]}
  ]
}
